Consider 26 molecules from PubChem BioAssay AID463173 (ICCB-Longwood Screening Facility, Harvard Medical School, 2010).

Out of some 52,000 compounds screened, about 1,700 (3.3%) were called active. No stated cut-off is given here; in the data, active means survival mostly below about 52% (no sharp cut-off); inactive means mostly above about 56%. This excerpt belongs to a sample that is enriched for actives.

This assay deals with Wild type. Nature of the assay: growth inhibition of S. aureus wild type versus tarO mutant, primary screen, teichoic acid synthesis inhibitors, RN4220, OD600 (AID 463173). The note with it: S. aureus RN4220 wild type/DeltatarO growth, OD600, 18 h, stronger effect = lower value, screened at 18.75 µg/mL (by protocol).
Turning to `CCCCC(=O)OC1=C(C(=O)c2ccccc2)N(CC)S(=O)(=O)c2ccccc21`, the survival is 71% (inactive).
Regarding `O=C(CCc1cn(Cc2ccccc2F)c2ccccc12)NCc1ccc(Cl)cc1`, the survival is 81% (inactive).
The same measure for `COC(=O)c1c(NC(=O)CS(=O)(=O)c2ccc(C)cc2)sc2c1CCCC2`: -6% (active); for `CC1CCc2c(sc(NC(=O)CCCOc3ccc(C(C)(C)C)cc3)c2C(N)=O)C1` (stereo unspecified): 79% (inactive).
As for `CCCCn1c(CCCN2C(=O)c3ccccc3C2=O)nc2ccccc2c1=O`, the figure is 104% (inactive); as for `Cc1ccc2c(c1)sc1nc(-c3cc4ccccc4oc3=O)cn12`, 76% (inactive).
The same measure for `Cc1ccc(C(Nc2ccccn2)c2ccc3cccnc3c2O)cc1` (stereo unspecified): 6% (active); for `CC(C)(CO)NC(=O)c1cc(-c2ccc(Cl)cc2Cl)on1`: 123% (inactive).
Consider `Nc1nn(-c2ccccc2)nc1C(=O)OCc1ccccc1`, for which the survival was 85% (inactive).
Take `CS(=O)(=O)c1ccc(-c2nnc(NC(=O)c3ccc4c(c3)OCCO4)o2)cc1`: the survival is 75% (inactive).
Consider `CC(=O)Nc1ccc(NC(=O)c2cc(-c3ccc4c(c3)OCCO4)on2)cc1`, for which the survival was 109% (inactive).
`CCOC(=O)c1cnc2ccc(C(=O)OC)cc2c1Nc1ccc(N2CCOCC2)cc1`: the survival was 115% (inactive).
As for `CCOC(=O)C1CCN(C(=O)Cn2ncc3c4ccccc4n(Cc4ccc(F)cc4)c3c2=O)CC1`, the survival was 80% (inactive).
For `Cc1cc(NC(c2nnc(-c3ccccc3)o2)c2ccccc2F)ccc1Br` (stereo unspecified), the survival was 9% (active).
As for `COc1ccc(CNc2nc(-c3ccco3)nn2C(=O)c2ccccc2Cl)cc1`, the figure is 95% (inactive); as for `COc1cccc(-n2c(SCC(=O)N3CCCCC3)nc3c([nH]c4ccccc43)c2=O)c1`, -3% (active).
On to `CCc1cccc(NC(=O)CCNS(=O)(=O)c2ccc3c(c2)CCN3C(C)=O)c1`, for which the survival is 76% (inactive).
As for `Cc1ccc(CNC(=O)CCCc2nnc3n(C)c(=O)c4sccc4n23)cc1`, the figure is 92% (inactive); as for `CCC(C)(C)C(=O)Nc1nnc(COC)s1`, 122% (inactive).
The same measure for `CCOC(=O)N1CCc2c(sc3c2c(=O)n(Cc2ccccc2)c(=O)n3CC(=O)Nc2ccc(F)cc2)C1`: 87% (inactive); for `COC(=O)c1c(NC(=O)COc2ccc(C)cc2Br)sc2c1CCCC2`: 44% (inactive).
With `COc1cccc(C(=O)N(Cc2nc(-c3ccc(Cl)cc3)no2)C(C)C)c1OC`, the survival was 46% (inactive).
The same measure for `Cc1cccn2c(=O)cc(CSc3nnc(NC(=O)COc4ccc(F)cc4)s3)nc12`: -4% (active); for `Cc1ccc(-c2nc3cccc(C)n3c2Nc2ccc3c(c2)OCO3)o1`: 22% (inactive).
The same measure for `Cc1ccc(Sc2c(C)nn(C(=O)c3ccc(Cl)cc3)c2C)cc1`: 2% (active); for `Cc1nn(S(=O)(=O)c2ccc(F)cc2)c(C)c1S(=O)(=O)N1CCC(C)CC1`: -3% (active).
